# Experimental data reported in PubChem BioAssay (NCATS).
# Where “and” joins values, the source holds several entries; their conditions need not be identical. Equal values may be shown once. Results filed as inconclusive are left out. Entries that show only a call come without a potency. Values without a mark were called inactive. Calls of active or inactive are those of the source. Unless noted, calls come from the whole dose curve; as a rule, active = well fitted curve in the direction sought with a large enough effect; inconclusive = small, poorly fitted or top-dose-only effect, or another doubt; inactive = no such curve, though single readings can be large; an effect the other way counts as inactive or inconclusive.
# What was measured:
# [1] = Primary qHTS for inhibitors of La Crosse Virus (LACV) - induced cell death in SH-SY5Y cells (AID 1508616);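 note: top concentration of the series differs between compounds; higher means more rescue of cells from virus-induced death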
# Outline: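 Luminescent ATP readout (ATPLite 1step, 5 min room temperature) measured rescue from LACV-induced death after 6 days of infection at 0.01 MOI; normalized to infected DMSO wells and uninfected DMSO wells.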
# [2] = Primary qHTS for small molecule stabilizers of the endoplasmic reticulum resident proteome: Secreted ER Calcium Modulated Protein (SERCaMP) assay (AID 1508630)
# Outline: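 GLuc-SERCaMP-expressing SH-SY5Y cells, pretreated 16 h with compound, are challenged with thapsigargin to empty ER calcium stores; after 4 h, coelenterazine is added directly to the medium and luminescence is imaged.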
# [3] = target: Calcium and integrin-binding protein 1 (Homo sapiens) (UniProt Q99828); assay: Primary qHTS for Identification of Calcium Integrin Binding Protein 1 (CIB1) Competitor (AID 1508620);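 note: GST tagged CIB1 binding a fluorescein labelled alphaIIb integrin peptide tracer; top concentration of the series differs between compounds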
# Sequence of Calcium and integrin-binding protein 1 (Homo sapiens) (Q99828 whole entry, looked up): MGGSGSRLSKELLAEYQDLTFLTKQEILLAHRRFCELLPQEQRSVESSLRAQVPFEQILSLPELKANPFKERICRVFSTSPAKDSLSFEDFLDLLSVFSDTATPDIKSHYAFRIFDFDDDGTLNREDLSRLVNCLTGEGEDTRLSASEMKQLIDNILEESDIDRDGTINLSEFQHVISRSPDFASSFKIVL
# Outline: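 CIB1-GST (1 uM final) and compound incubated 15 min at room temperature before adding FITC-alphaIIb peptide tracer (100 nM final). Competition for binding read by fluorescence polarization (ex 480, em 540) after another 15 min at room temperature.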
# [4] = A High-Content qHTS Against Drug Library for the Identification of Small Molecules that Inhibit DYT1 Early Onset Primary Dystonia-Associated Cell Pathology (AID 1645839; calls by dose curve; note: potency is the fitted concentration of half-maximal effect)
# Outline: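 In this high-content image screen, delE TorsinA mislocalization in inducible Flp-In 293 cells is scored as %pathology, with cell count serving as the counterscreen. Compound exposure lasts 48 h under tetracycline induction in reduced-serum medium.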
# [5] = target: Cytochrome P450 2D6 (Homo sapiens) (UniProt P10635); assay: Cytochrome P450 family 2 subfamily D member 6 (CYP2D6) small molecule antagonists: luciferase biochemical (cell-free) qHTS assay (AID 1645840; active = well fitted curve in the direction sought with a large enough effect in the repeat runs; an effect the other way counts as inactive or inconclusive; note: nearly all actives have a fitted effect of over 55% in size; note: potency is the fitted concentration of half-maximal effect)
# Sequence of Cytochrome P450 2D6 (Homo sapiens) (P10635 whole entry, looked up): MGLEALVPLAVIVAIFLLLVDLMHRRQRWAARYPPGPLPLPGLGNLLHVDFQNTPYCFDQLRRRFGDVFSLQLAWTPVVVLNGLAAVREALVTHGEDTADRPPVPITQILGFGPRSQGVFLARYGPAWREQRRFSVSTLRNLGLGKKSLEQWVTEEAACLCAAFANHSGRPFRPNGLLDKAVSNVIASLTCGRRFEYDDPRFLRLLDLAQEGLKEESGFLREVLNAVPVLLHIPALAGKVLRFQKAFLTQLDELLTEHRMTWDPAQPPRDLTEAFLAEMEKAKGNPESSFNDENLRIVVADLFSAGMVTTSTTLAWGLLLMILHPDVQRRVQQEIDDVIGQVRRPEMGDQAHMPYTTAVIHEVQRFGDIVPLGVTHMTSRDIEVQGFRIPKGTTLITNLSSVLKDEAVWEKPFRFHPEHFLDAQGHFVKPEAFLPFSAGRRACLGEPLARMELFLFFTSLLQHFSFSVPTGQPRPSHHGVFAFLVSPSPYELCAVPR
# Outline: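 P450-Glo luminescent screen: recombinant CYP2D6 enzyme–proluciferin substrate mix preincubated with compound 10 min at room temperature, then NADPH regeneration added for 1 h at room temperature. Detection reagent added for 20 min; luciferin light read as relative luminescence units.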
# [6] = target: Calcium and integrin-binding protein 1 (Homo sapiens) (UniProt Q99828); assay: Validation qHTS for Identification of Calcium Integrin Binding protein 1 (CIB1) Competitor (AID 1508618)
# Outline: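 Displacement of FITC-alphaIIb peptide (100 nM) from CIB1-GST (1 uM) is monitored by polarization in quantitative HTS format; buffer carries 5 mM CaCl2 and 125 mM NaCl at pH 7.4, incubations are at room temperature.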
# [7] = Counterscreen qHTS for small molecule stabilizers of the endoplasmic reticulum resident proteome: GLuc-NoTag assay (AID 1508627); note: potency is the fitted concentration of half-maximal effect
# Outline: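 Luminescence of Gaussia luciferase secreted into the medium (coelenterazine, 0.07x final, unlysed cells) was the read-out. Human SH-SY5Y neuroblastoma cells constitutively secreting untagged GLuc received compound for 19 h, then 100 nM thapsigargin for 4 h.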
# [8] = Confirmatory qHTS for small molecule stabilizers of the endoplasmic reticulum resident proteome: Secreted ER Calcium Modulated Protein (SERCaMP) assay (AID 1508628); note: nearly all actives have a fitted effect of over 40% in size; note: potency is the fitted concentration of half-maximal effect
# Outline: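 We seeded SH-SY5Y-GLuc-SERCaMP cells, added compounds (three concentrations in the primary run, eleven up to 76.6 uM in confirmation), incubated 16 h, depleted ER calcium with thapsigargin, and read luciferase 4 h later.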
# [9] = Cell Viability qHTS for small molecule stabilizers of the endoplasmic reticulum resident proteome (AID 1508629); details: cell viability counter-screen, 100 nM thapsigargin for final 4 h;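 note: compound exposure about 46 h in total before the viability read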; note: potency is the fitted concentration of half-maximal effect;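 for max response: human SH-SY5Y neuroblastoma cells carrying the GLuc-SERCaMP reporter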
# [10] = target: Calcium and integrin-binding protein 1 (Homo sapiens) (UniProt Q99828); assay: Confirmatory qHTS for Identification of Calcium Integrin Binding Protein 1 (CIB1) Competitor (AID 1508617); note: nearly all actives have a fitted effect of over 65% in size; note: potency is the fitted concentration of half-maximal effect
# Outline: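 Confirmatory qHTS measures displacement of a FITC-alphaIIb peptide (100 nM) from CIB1-GST (1 uM) by fluorescence polarization. Calcium-containing HEPES buffer, pH 7.4; two 15 min room-temperature incubations.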
compound,measurement,setting,value
CCCN(CCC)[C@@H]1CCc2ccc(O)cc2C1,outcome,[1],inactive
same,Potency,[2],inactive
COC1=C[C@@H]2[C@@H]3Cc4ccc(OC)c(O)c4[C@]2(CCN3C)CC1=O,outcome,[3],inactive
O=S(=O)(c1ccc(Cl)cc1)c1ccc(Cl)cc1,outcome,[1],inactive
same,Potency,[2],inactive
same,Potency,[4],inactive
CC(C)(C)c1cc(C=C(C#N)C#N)cc(Br)c1O,outcome,[3],inactive
CCC1(CCC(C)C)C(=O)NC(=O)NC1=O,outcome,[1],inactive
same,Potency,[4],inactive
same,Potency,[5],inactive
NCCc1c[nH]c2ccccc12,outcome,[1],inactive
same,Potency,[2],inactive
CS(=O)(=O)c1ccc(C(=O)C2C(=O)CCCC2=O)c([N+](=O)[O-])c1,outcome,[1],inactive
same,Potency,[2],inactive
same,Potency,[4],inactive
same,Potency,[5],inactive
CC(C)NCC(O)c1ccc([N+](=O)[O-])cc1 (stereo not drawn),outcome,[1],inactive
same,Potency,[2],inactive
same,Potency,[4],inactive
C=CCC1=C(C)C(OC(=O)C2C(C=C(C)C)C2(C)C)CC1=O (stereo not drawn),outcome,[1],inactive
same,Potency,[4],inactive
same,Potency,[5],23.8 µM (active)
CCCN1CCC[C@H](c2cccc(O)c2)C1,outcome,[1],inactive
same,Potency,[2],inactive
C[C@@H]1CC[C@@]2(OC1)O[C@H]1C[C@H]3[C@@H]4CC=C5C[C@@H](O[C@@H]6O[C@H](CO)[C@@H](O[C@@H]7O[C@@H](C)[C@H](O)[C@@H](O)[C@@H]7O)[C@H](O)[C@@H]6O[C@@H]6O[C@@H](C)[C@H](O)[C@@H](O)[C@@H]6O)CC[C@]5(C)[C@@H]4CC[C@]3(C)[C@@H]1[C@H]2C,outcome,[3],inactive
NC1CCc2cc(O)c(O)cc2C1 (stereo not drawn),outcome,[6],inactive
same,Potency,[7],inactive
same,Potency,[8],inactive
same,max response,[9],25.8%
CN[C@@H](C)[C@H](O)c1ccccc1,outcome,[1],inactive
same,Potency,[2],inactive
same,Potency,[4],inactive
same,Potency,[5],inactive
COc1nn(CSP(=S)(OC)OC)c(=O)s1,outcome,[1],inactive
same,Potency,[2],inactive
same,Potency,[5],25.9 µM (active)
CC(C)Oc1cccnc1N(C)C1CCN(Cc2ccccc2)CC1,outcome,[1],inactive
same,Potency,[2],inactive
CNCCc1ccc(O)c(O)c1,outcome,[6],inactive
same,Potency,[7],11.2 µM (active)
same,Potency,[8],39.8 µM (active)
same,max response,[9],11.4%
CCCCc1ccc(C(=O)O)nc1,outcome,[1],inactive
same,Potency,[2],inactive
same,Potency,[5],inactive
Clc1cnc(Oc2ccc(Oc3ncc(Cl)cc3Cl)cc2)c(Cl)c1,outcome,[1],inactive
same,Potency,[2],inactive
O=C1C(I)=CC(=C(c2cc(I)c(O)c(I)c2)c2ccccc2C(=O)O)C=C1I,outcome,[1],inactive
same,Potency,[5],9.77 µM (active)
CCOCCOC(C)=O,outcome,[1],inactive
same,Potency,[4],inactive
same,Potency,[5],inactive
O=[N+]([O-])c1c(Cl)c(Cl)cc(Cl)c1Cl,outcome,[1],inactive
same,Potency,[4],inactive
same,Potency,[5],inactive
CC1(N2CCC(n3c([C@@H]4CCCNC4)nc4ccccc43)CC2)CCCCCCC1,outcome,[3],inactive
CC(C)(C)[C@]1(O)C[C@@H]2OC(=O)C[C@@]23C(=O)O[C@@H]2OC(=O)[C@H](O)C213 (stereo partly drawn),outcome,[3],inactive
CCOC(=O)c1cncn1[C@H](C)c1ccccc1,outcome,[3],inactive
C#CCOC(=O)C1=CCCN(C)C1,outcome,[1],inactive
same,Potency,[2],inactive
CC(=O)[O][Hg][c]1ccccc1,Potency,[10],inactive
same,Potency,[2],inactive
same,Potency,[4],2.82 µM (active)
same,Potency,[5],0.617 µM (active)
CN[C@@H]1C[C@@H](c2ccc(Cl)c(Cl)c2)c2ccccc21,outcome,[1],inactive
same,Potency,[2],inactive
CC1=C(O)C(=O)C=C2C1=CC=C1[C@@]2(C)CC[C@@]2(C)[C@@H]3C[C@](C)(C(=O)O)CC[C@]3(C)CC[C@]12C,Potency,[10],22.4 µM (active)
same,Potency,[2],inactive
NCCc1c[nH]c2ccc(O)cc12,outcome,[1],inactive
same,Potency,[2],inactive
CCCN(CCC)C1CCc2ccc(O)cc2C1 (stereo not drawn),outcome,[1],inactive
same,Potency,[2],inactive
O=C(O)[C@@H]1CCN1,outcome,[1],inactive
same,Potency,[2],inactive
CC(C)(C)C(O)C(Oc1ccc(Cl)cc1)n1cncn1 (stereo not drawn),outcome,[1],inactive
same,Potency,[2],inactive
same,Potency,[4],inactive
C[C@@H]1[C@H](O)[C@@H](C)C=CC=CCCC=CC=CC=CC=C[C@H](O[C@H]2O[C@@H](C)[C@H](O)[C@@H](N)[C@@H]2O)CC2O[C@](O)(C[C@@H](O)[C@H](O)CC[C@@H](O)C[C@@H](O)C[C@@H](O)CC(=O)O[C@H]1C)C[C@H](O)[C@H]2C(=O)O,outcome,[3],inactive
same,Potency,[2],inactive
CC=C(C)C(=O)N[C@@H](c1ccccc1)[C@@H](O)C(=O)O[C@H]1C[C@@]2(O)[C@@H](OC(=O)c3ccccc3)[C@@H]3[C@]4(OC(C)=O)CO[C@@H]4C[C@H](O)[C@@]3(C)C(=O)[C@H](OC(C)=O)C(=C1C)C2(C)C,outcome,[3],inactive
same,Potency,[2],inactive
COc1ccc2c(c1)CN(C)CC2c1ccc(Cl)c(Cl)c1 (stereo not drawn),outcome,[3],inactive
same,Potency,[2],inactive
CC(C)(O)C=CC(=O)[C@](C)(O)[C@H]1[C@H](O)C[C@]2(C)[C@@H]3CC=C4[C@@H](C=C(O)C(=O)C4(C)C)[C@]3(C)C(=O)C[C@@]12C,outcome,[3],inactive
same,Potency,[2],inactive
CC(=Cc1csc(C)n1)[C@@H]1C[C@H]2O[C@@H]2CCC[C@H](C)[C@@H](O)[C@@H](C)C(=O)C(C)(C)[C@@H](O)CC(=O)O1,outcome,[3],inactive
same,Potency,[2],inactive
C[C@H]1CCCC=CC2C[C@H](O)C[C@@H]2[C@H](O)C=CC(=O)O1 (stereo partly drawn),outcome,[3],inactive
same,Potency,[7],inactive
same,Potency,[8],inactive
same,Potency,[9],70.8 nM (active)
CC=C(C)C(=O)O[C@H]1C(C)=C2[C@@H]3OC(=O)[C@@](C)(O)[C@@]3(O)[C@@H](OC(=O)CCC)C[C@](C)(OC(C)=O)[C@@H]2[C@@H]1OC(=O)CCCCCCC,outcome,[3],inactive
same,Potency,[7],inactive
same,Potency,[8],inactive
same,Potency,[9],282 nM (active)
same,Potency,[2],inactive
N#C[C@H](O[C@@H]1O[C@H](CO[C@@H]2O[C@H](CO)[C@H](O)[C@H](O)[C@H]2O)[C@H](O)[C@H](O)[C@H]1O)c1ccccc1,outcome,[3],inactive
same,Potency,[2],inactive
CCN(CC)C(=O)c1ccc(C2=CC3(CCNCC3)Oc3cccc(O)c32)cc1,outcome,[3],inactive
same,Potency,[2],inactive
C1=C2CCCN[C@H]2[C@@H]2C[C@H]1[C@@H]1CCCCN1C2,outcome,[3],inactive
same,Potency,[2],inactive
CCNC(=O)CC1N=C(c2ccc(Cl)cc2)c2cc(OC)ccc2-n2c(C)nnc21 (stereo not drawn),outcome,[3],inactive
same,Potency,[2],inactive
C/C=C(/C)C(=O)O[C@H]1C(C)=C2[C@H]([C@@H]1OC(=O)CCCCCCC)[C@@](C)(OC(C)=O)C[C@H](OC(=O)CCC)[C@@]1(O)[C@H]2OC(=O)[C@@]1(C)O,outcome,[3],inactive
same,Potency,[7],inactive
same,Potency,[8],inactive
same,Potency,[9],251 nM (active) and 224 nM (active)
same,Potency,[2],inactive
CCN1C[C@]2(OC(=O)c3ccccc3NC(C)=O)CC[C@H](OC)[C@@]34[C@H]5CC6[C@@H](OC)C[C@](O)(C(C[C@@H]23)[C@@H]14)[C@@]5(O)[C@@H]6OC,outcome,[3],inactive
same,Potency,[2],inactive
CCC(=O)OC1CCC2C3CCC4=CC(=O)CC[C@@]4(C)C3CC[C@]12C (stereo partly drawn),outcome,[3],inactive
same,Potency,[2],inactive
